Assay outcomes (PubChem)
The sample as a whole holds a higher share of hits than the screen did.
NS1 inh = influenza NS1 inhibition | Potency, µM (top dose mostly 46.1 µM), for the others: at the highest dose activity, positive = more growth | 270,000 compounds, 0.4% hits | AID 2326; calls by dose curve; also: actives are rising curves; nearly all actives have a fitted effect of over 50% in size
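In this qHTS, NS1 from influenza A is expressed in budding yeast, where it slows growth. Cells are switched from glucose to 2% galactose medium (pH 6.0, -URA), treated with compound, and growth recovery is read at OD600.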
Cruzain inh noDet = blocks cruzain activity in detergent-free assay | purified cruzain, Z-FR-AMC fluorescence, no detergent | 200,000 compounds, 2.3% hits | P25779 | Potency, µM, for inactives: max response, negative = inhibition, hits mostly inhibitors | AID 1476;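 also: plate controls were enzyme without inhibitor for no effect and buffer without enzyme for full effect; nearly all actives have a fitted effect of over 40% in size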
Target sequence (P25779 123-467 limits assumed): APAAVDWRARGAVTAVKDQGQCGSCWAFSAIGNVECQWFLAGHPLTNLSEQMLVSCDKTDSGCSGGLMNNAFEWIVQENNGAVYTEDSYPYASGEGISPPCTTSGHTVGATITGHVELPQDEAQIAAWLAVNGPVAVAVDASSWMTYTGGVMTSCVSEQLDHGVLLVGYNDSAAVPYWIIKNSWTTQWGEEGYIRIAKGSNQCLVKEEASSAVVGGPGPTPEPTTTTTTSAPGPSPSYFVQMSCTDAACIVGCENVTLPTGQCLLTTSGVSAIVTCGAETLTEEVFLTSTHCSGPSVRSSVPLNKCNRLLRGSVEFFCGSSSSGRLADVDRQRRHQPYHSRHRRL
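Detergent-free condition (0.00005% Triton X-100) in acetate buffer pH 5.5 with DTT. 1.5 nM enzyme and compound were pre-mixed 15 min, then 2 uM Z-FR-AMC substrate added; reaction progress from fluorescence change between first and third reads (60 s).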
Cruzain Triton = blocks cruzain activity in presence of Triton detergent | Potency, µM, without a hit: max response, negative = inhibition, hits mostly inhibitors | P25779 | 200,000 compounds, 0.43% hits | purified cruzain, Z-FR-AMC fluorescence, 0.01% Triton;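 also: plate controls were neutral wells for no effect and buffer without enzyme for full effect; nearly all actives have a fitted effect of over 40% in size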
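Compounds were screened in titration against cruzain (1.5 nM) with 0.01% Triton X-100 to counter colloidal aggregation. Activity was the AMC fluorescence increase over 60 s after adding 2 uM Z-FR-AMC at pH 5.5.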
Numbers without * were called inactive; ? = inconclusive; nt = no result shown; ! = not confirmed by another sample; [ ] = another dose, or the depositor's remark. Unless noted, calls follow the shape of the dose curve; as a rule, active = well fitted curve in the direction sought with a large enough effect; inconclusive = small, poorly fitted or top-dose-only effect, or another doubt; inactive = no such curve, though single readings can be large; an effect the other way counts as inactive or inconclusive. Potency is read from the fitted curve at half-maximal effect.

SMILES	NS1 inh	Cruzain inh noDet	Cruzain Triton
N=C1S/C(=C\c2ccccc2F)C(=O)N1c1ccc(F)cc1	-1%	?	-3%
Cc1ccccc1CCNC(=O)c1ccc2c(c1)c(C)c(C)n2C	nt	?	-3%
O=C(c1cc(-c2cccc(Cl)c2)on1)N1CCN(c2ccc(F)cc2)CC1	5%	nt	nt
Cc1ccc(S(=O)(=O)c2nc(S(=O)(=O)c3ccc(C)cc3)c(NCc3ccco3)s2)cc1	9%	32µM*	0%
CCCCC(CC)COCCCN (stereo not given)	nt	-3%	0%
CCOc1ccccc1C(=O)N1CCc2cc(OC)c(OC)cc2C1COc1ccc2c(C)cc(=O)oc2c1 (stereo not given)	nt	-5%	13%
CCCOCC(C)O (stereo not given)	nt	-2%	4%
CCOC(=O)C1=C(Cc2ccc(Cl)cc2)C(=O)c2ccccc2C1=O	-111%	16µM*	-7%
O=C(COC(=O)c1ccc(Cl)c(S(=O)(=O)N2CCN(c3ccc(F)cc3)CC2)c1)Nc1cccc(Cl)c1	8%	13µM*	-4%
CC(C)n1cc(/C=C2/SC(=O)N(CC(=O)Nc3ccc4c(c3)OCO4)C2=O)c2ccccc21	8%	10µM*	2%
CCOc1ccc2[nH]c(=O)c(CN(CCO)Cc3nnnn3CCc3ccccc3)cc2c1	-6%	6%	-2%
CCOc1cccc(CC(=O)N2CCc3c([nH]c4ccccc34)C2c2ccc(Cl)cc2)c1OCC (stereo not given)	nt	20µM*	3%
COc1ccc(CCNc2oc(-c3cccc4ccccc34)nc2P(=O)(OC)OC)cc1OC	6%	?	?
CC1CCN(S(=O)(=O)c2cn(CC(=O)Nc3cccc(C(F)(F)F)c3)c(=O)c3ccccc23)CC1	nt	?	-5%
CCOc1ccc(NC(=O)c2cc3sc(Cl)cc3n2CC)cc1	nt	-1%	-1%
COCC(=O)N1CCC2(CC1)CN(c1ccc(-c3ccccc3)cc1)C2	nt	?	4%
O=C(NCC1CCCCC1)c1nnc(C(=O)NCC2CCCCC2)c2c1[nH]c1ccccc12	nt	-1%	2%
Cn1c(=O)c2c(ncn2CC(=O)Nc2cccc(Cl)c2Cl)n(C)c1=O	nt	?	28µM*
Cn1ccnc1C[C@@](C)(O)c1ccccc1	-3%	1%	6%
N=C1/C(=C\c2ccc(-c3cc(Cl)cc(Cl)c3)o2)C(=O)N=C2SC=C(c3ccccc3)N12	5%	2.5µM*	-4%
Oc1ccc2ccccc2c1CN(Cc1c(O)ccc2ccccc12)C1CCCCC1	-13%	-12%	-1%
Cc1ccc2nc(NC(=O)c3cccc(-c4cc5ccccc5oc4=O)c3)sc2c1	8%	10µM*	-3%
CC(C)(C)OC(=O)N/N=C/c1ccc(N2CCOCC2)s1	?	8%	-5%
COc1cc(NC(=S)NC(=O)c2ccc(C(C)(C)C)cc2)ccc1NC(=O)c1cccs1	10%	13µM*	3%
COc1ccc(-c2nn(-c3ccc(F)cc3F)c3c2cnc2ccc(F)cc23)cc1	nt	8%	0%
SMILES	NS1 inh	Cruzain inh noDet	Cruzain Triton
COc1ccccc1-c1cc(-c2cc(Cl)ccc2O)n[nH]1	0%	25µM*	1%
CCn1c2ccccc2c2cc(NC(=O)c3ccc(Br)o3)ccc21	16%	107%	13µM*
COc1ccccc1CN(Cc1c(Cl)cccc1Cl)S(=O)(=O)c1ccc(Br)cc1	nt	-12%	1%
Cc1cc2nc3[nH]c4c(Cl)cc(Cl)cc4c3nc2cc1C	3%	4%	1%
COc1cc(C(=O)Nc2nc(-c3cc(C)ccc3C)c(C)s2)ccc1OCC(=O)Nc1ccc(F)cc1	-6%	20µM*	-5%
CC(C)c1ccc(NC(=O)c2ccc(F)c(S(=O)(=O)N3CCN(c4ccccc4F)CC3)c2)cc1	nt	21%	3%
COc1ccc(CCNC(=O)c2ccc3c(c2)c(C)c(C)n3Cc2ccccc2)c(OC)c1OC	nt	?	0%
CC(C)OC(=O)[C@@H]1CC[C@H](C)[C@@H](CCCCO)O1	nt	-4%	0%
Cc1ccccc1NC(=O)Cn1cnc2c1c(=O)n(C)c(=O)n2C	8%	14%	5%
CCC(=O)Nc1ccccc1-c1nc2ccccc2n(C(C)C(=O)Nc2ccc(OC)cc2)c1=O (stereo not given)	nt	?	-3%
O=C(Nc1c(C(=O)Nc2cccc(F)c2)oc2ccccc12)c1cc2ccccc2o1	nt	16µM*	-3%
O=c1[nH]c(=O)n(CCc2ccc(F)cc2)c(O)c1C=NCc1ccc2c(c1)OCO2	-2%	?	13µM*
Nc1ccc(C(=O)N2CCCC2)cc1	2%	4%	-1%
COc1ccc2c(c1)O[C@@H](c1ccc3c(c1)OCO3)[C@H](OC(=O)N[C@H]1CCCc3ccccc31)C2=O	nt	-9%	-2%
Nc1ccc(N=Nc2ccccc2)c(N)n1	-11%	20µM*!	-3%
CCOc1ccc2nc(NC(=O)c3cccc(-c4cc5ccccc5oc4=O)c3)sc2c1	14%	13µM*	-2%
COC(=O)c1nn(-c2ccccc2)c(Cl)c1/C=N/OCc1ccc(Cl)cc1Cl	-2%	2%	-3%
Clc1ccc(OCCSCc2nc3ccccc3[nH]2)cc1	-36%	25µM*	?
CCCCC(C=O)NC(=O)C(CC(C)C)NC(=O)OCc1ccccc1 (stereo not given)	nt	0.0025µM*	0.002µM*
Cc1ccc(CC(=O)Nc2c(C(=O)N3CCN(c4ccccc4F)CC3)oc3ccccc23)cc1	nt	?	-6%
CCN1C(=O)/C(=C2/Sc3ccccc3N2CC)SC1=S	-2%	nt	nt
CN1C(=O)/C(=N/OC(=O)c2ccccc2)c2ccccc21	-89%	6.3µM*	4.5µM*
CC(C)NCc1c(O)c(Br)cc2oc3c(c12)CCCC3	-18%	13µM*	0%
CC(=O)N[C@@H](CC(C)C)C(=O)O	nt	-4%	-1%
N=C1/C(=C/c2cccn2CCOc2ccccc2)C(=O)N=C2SC=C(c3ccccc3)N12	15%	6.3µM*	0%
SMILES	NS1 inh	Cruzain inh noDet	Cruzain Triton
COc1ccc(O)c(-c2cc(-c3ccccc3Cl)[nH]n2)c1	-137%	nt	nt
COc1ccccc1/C=C/c1nc(C#N)c(N2CCN(C)CC2)o1	nt	25µM*	-29%
COc1cccc(C2CC(c3cccs3)=NN2C(=O)CSc2nc3ccccc3o2)c1OC (stereo not given)	-6%	?	3.5µM*
COc1ccc(O)c(/C=N/NC(=O)c2ccc(OCc3cccc(Br)c3)cc2)c1	2%	7.9µM*	-4%
CCn1c2ccccc2c2cc(NC(=O)c3ccc(C)c([N+](=O)[O-])c3)ccc21	?	25µM*	-3%
COc1ccc2[nH]c(=O)c(CN(Cc3cccs3)Cc3nnnn3Cc3ccccc3)cc2c1	3%	3%	-1%
O=C(CCC1CCCC1)N1CCc2c([nH]c3ccccc23)C1c1ccc(F)cc1 (stereo not given)	nt	?	2%
COc1ccc(/C=N\NC(=O)COc2ccc(C(C)(C)C)cc2)cc1Cn1nc(C)cc1C	9%	25µM*	5%
Cc1ccc(C)c(N(C)C(=O)c2cn(C)c(=O)c3ccccc23)c1	nt	7%	-1%
COC(=O)C(C)NC(=O)C(C)NC(=O)OCc1ccccc1 (stereo not given)	2%	-3%	0%
CC(=O)N1CCc2cc(Br)cc(S(=O)(=O)N3CCN(c4cccc(C)c4)C(C)C3)c21 (stereo not given)	nt	?	-6%
O=c1oc2ccccc2cc1-c1csc(NN=C2CCCCC2)n1	-11%	20µM*	-26%
CC(/C=C(\NC(=O)c1ccccc1)C(=O)N=Nc1c(O)[nH]c2ccc(C)cc12)=C\c1ccccc1	-3%	25µM*	-2%
